According to PubChem BioAssay (NCATS):
Records with an inconclusive call do not appear. A call without a number means that no potency is given here. Unmarked numbers belong to inactive results. Calls of active or inactive are those of the source. Calls come from the whole dose curve; as a rule, active = well fitted curve in the direction sought with a large enough effect; inconclusive = small, poorly fitted or top-dose-only effect, or another doubt; inactive = no such curve, though single readings can be large; an effect the other way counts as inactive or inconclusive. Where a SMILES comes first, the peptide text is derived from it.

Legend:
[1] = tested on: Zika virus NS2B-NS3 protease; test: Primary screen GU AMC qHTS for Zika virus inhibitors (AID 1347154); note: nearly all actives have a fitted effect of over 70% in size
Outline: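 Unlinked Zika NS2B hydrophilic domain–NS3 protease complex at 25 nM in 10 mM Tris-HCl pH 8.0, 0.01% Tween 20, with an AMC peptide substrate. Fluorescence change (340/450 nm) over 15 min at room temperature, normalized to controls, fitted to 4-parameter Hill.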

[2] = Primary qHTS for small molecule stabilizers of the endoplasmic reticulum resident proteome: Secreted ER Calcium Modulated Protein (SERCaMP) assay (AID 1508630); note: potency is the fitted concentration of half-maximal effect
Outline: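 The SH-SY5Y reporter protocol was run at 3 concentrations up to 38.3 uM (primary) or 11 concentrations (follow-up): 16 h compound, 100 nM thapsigargin for 4 h, then extracellular luciferase luminescence.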

| SMILES | Potency [1] | Potency [2] | activity change, negative = inhibition [1] | activity change, negative = inhibition [2] |
| --- | --- | --- | --- | --- |
| CC1(C)[C@@H](O)C[C@H]2[C@](C)(O)[C@@H]3CC[C@H]4[C@@H](O)[C@@]3(C[C@@H](O)[C@@]21O)C[C@@]4(C)O | inactive | inactive |  |  |
| CN(C(=O)Cc1ccc(Cl)c(Cl)c1)C(CN1CCCC1)c1cccc(N=C=S)c1 (centres undefined) | inactive | inactive |  |  |
| CN(CC(=O)N[C@H](CO)Cc1ccccc1)C(=O)[C@H](CCS(C)=O)NC(=O)[C@@H](N)Cc1ccc(O)cc1 (some centres undefined) (HELM PEPTIDE1{Y.[CS(=O)CC[C@H](N[*:1])C(=O)[*:2]].[Sar].[OC[C@H](Cc1ccccc1)N[*:1]]}$$$$V2.0) |  |  | 16.9% [at 6.83 µM] | -13.2% [at 3.88 µM] |
| CCCCCCCCCCCCCCCCOC[C@@H](COP(=O)([O-])OCC[N+](C)(C)C)OC(C)=O |  |  | 5.71% [at 6.83 µM] | -29.1% [at 3.88 µM] |
| C[C@H](N)C(=O)N[C@@H](C)C(=O)N[C@@H](Cc1ccccc1)C(=O)CCl (HELM PEPTIDE1{A.A.F.[ClC[*:1]]}$$$$V2.0) | inactive | inactive |  |  |
| COc1cc(OC2CCN(C(C)=O)CC2)ccc1C(=O)N1CCC(N2C(=O)OCc3ccccc32)CC1 | inactive | inactive |  |  |
| CC[C@H](C)[C@H](NC(=O)[C@H](CCCN=C(N)N)NC(=O)[C@H](CCCN=C(N)N)NC(=O)[C@H](CC(C)C)NC(=O)[C@H](Cc1ccccc1)NC(=O)CNC(=O)CNC(=O)[C@@H](N)Cc1ccc(O)cc1)C(=O)O |  |  | 10.8% [at 6.83 µM] | -13% [at 3.88 µM] |
| CCCCCCCCCCCCCCCCOC[C@H](COP(=O)([O-])OCC[N+](C)(C)C)OC(C)=O |  |  | -0.0514% [at 6.83 µM] | -28.3% [at 3.88 µM] |
| COc1ccc2[nH]cc(CCNCc3ccc(Br)cc3)c2c1 | inactive | inactive |  |  |
| Cc1[nH]c2ccc(Cl)cc2c1C1=CCNCC1 | inactive | 35.5 µM (active) |  |  |
| C=C1C(=O)O[C@@H]2C[C@@H](C)[C@@H]3C=CC(=O)[C@@]3(C)[C@@H](O)[C@H]12 | inactive | inactive |  |  |
| Nc1ncnc2c1ncn2[C@@H]1O[C@H](COP(=O)(O)CP(=O)(O)O)[C@@H](O)[C@H]1O | inactive | inactive |  |  |
| COc1ccc2c(CCN)c[nH]c2c1 | inactive | inactive |  |  |
| C[C@H](NC(=O)[C@@H](N)Cc1ccc(O)cc1)C(=O)N[C@@H](Cc1ccccc1)C(=O)N[C@@H](Cc1ccccc1)C(N)=O (H-YAFF-NH2) |  |  | 0.112% [at 6.83 µM] | -10.3% [at 3.88 µM] |
| Cc1ccc2c(c1)Cc1c(C(=O)NC3CCCCC3)nn(-c3ccc(Cl)cc3Cl)c1-2 | inactive | inactive |  |  |
| CCN1C[C@]2(COC)CC[C@H](OC)[C@@]34C5C[C@@H]6[C@@H](OC)C[C@@]7(OCO[C@@]7([C@@H](O)C23)[C@@H]14)C5[C@H]6OC (some centres undefined) | inactive | inactive |  |  |

| SMILES | Potency [1] | Potency [2] | activity change, negative = inhibition [1] | activity change, negative = inhibition [2] |
| --- | --- | --- | --- | --- |
| CC1=C2CC3C(CC=C4C[C@@H](O)CC[C@@]43C)[C@@H]2CC[C@]12O[C@@H]1C[C@H](C)CN[C@H]1[C@H]2C (some centres undefined) | inactive | inactive |  |  |
| CCCCC/C=C\C[C@@H](/C=C/C=C\C/C=C\CCCC(=O)O)OO |  |  | 11.4% [at 0.59 µM] | -39.3% [at 0.478 µM] |
| CO[C@@H]1C[C@@H](C[C@H]2CC[C@H](C)[C@@H]([C@@H](C)C(=O)O)O2)O[C@]2(O[C@](C)([C@H]3CC[C@@](C)(C4OC([C@H]5O[C@@](O)(CO)[C@H](C)C[C@@H]5C)C[C@@H]4C)O3)C[C@H]2C)[C@@H]1C (some centres undefined) | inactive | inactive |  |  |
| O[C@@H]1CCCN2C[C@@H](O)[C@@H](O)C12 (some centres undefined) | inactive | inactive |  |  |
| CC(C)C[C@H](NC(=O)[C@H](Cc1ccccc1)NC(=O)CNC(=O)[C@H](CO)NC(=O)[C@@H](N)Cc1ccc(O)cc1)C(=O)N[C@H](C(=O)O)[C@H](C)O |  |  | 10.8% [at 6.83 µM] | -28.8% [at 3.88 µM] |
| CC(Cc1cccc(C(F)(F)F)c1)NCCCc1ccccc1 (centres undefined) | inactive | inactive |  |  |
| N#CC(C#N)=Cc1cc(O)c(O)c([N+](=O)[O-])c1 | inactive | inactive |  |  |
| CC(CN)CC(=O)O (centres undefined) | inactive | inactive |  |  |
| O=C(O)C1CN(CP(=O)(O)O)CCN1 (centres undefined) | inactive | inactive |  |  |
| COc1ccc(C(=O)O[C@H]2CC[C@@]3(C)C4CCC5[C@]6(O)C[C@H](O)[C@@]7(O)C(CN8C[C@@H](C)CC[C@H]8[C@@]7(C)O)[C@]6(O)C[C@@]53O[C@@]42O)cc1OC (some centres undefined) | inactive | inactive |  |  |
| N#Cc1c(Oc2cccc(OS(=O)(=O)CCCC(F)(F)F)c2)cccc1C(F)(F)F | inactive | inactive |  |  |
| NCCCC[C@H](NC(=O)[C@H](Cc1ccccc1)NC(=O)[C@H](CCCN=C(N)N)NC(=O)[C@@H](N)Cc1ccc(O)cc1)C(N)=O |  |  | 9.11% [at 6.83 µM] | -26.5% [at 3.88 µM] |
| C=C1C([C@@H](O)C[C@H](C)C2O[C@@]3(CCCCO3)CC[C@H]2C)OC2CC[C@@]3(CC[C@@H](/C=C/[C@@H](C)C4CC(C)=C[C@]5(O4)O[C@H](C[C@@](C)(O)C(=O)O)CCC5O)O3)OC2[C@@H]1O (some centres undefined) |  |  | 0.872% [at 4.99 µM] | -21.6% [at 1.51 µM] |
| O=C(O)CCC(CP(=O)(O)O)C(=O)O (centres undefined) | inactive | inactive |  |  |
| COC(C/C=C/C=C/CC/C=C\CC(C)/C=C\C(=C/C(=O)O)CC(=O)O)/C(C)=C\C=C(/C)C(=O)O (centres undefined) |  |  | 8.89% [at 6.83 µM] | -26.8% [at 3.88 µM] |
| C[C@]12CC[C@H]3[C@@H](C[C@H](F)C4=CC(=O)CC[C@@]43C)[C@@H]1CC[C@@H]2O | inactive | inactive |  |  |
